Data as given in PubChem BioAssay AID1259418 (Broad Institute, 2018).
Screen size: about 3,400 compounds; about 840 (25%) were called active. Another 11% or so got no clear call; they are omitted. Not all results are given here. Results with a measured potency or affinity are listed apart. Unmarked numbers belong to inactive results.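 Rule for the calls: active = fitted half-maximal concentration of signal decrease at or below twice the sample's top tested concentration; inconclusive = flat curve between -70 and -30 percent, or poor fit; inactive = flat within 30 percent, signal rise, or potency above limit.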

experiment: inhibitors of Toxoplasma growth in IFN-γ-primed HeLa – cell-based, ME49Luc, luciferase, 72 h, dose response (AID 1259418); details: T. gondii ME49Luc in IFN-y HeLa, stronger effect = lower value, -100% = high-dose IFN-γ control wells; at 19.5 µM unless noted

| SMILES | max activity |
| --- | --- |
| CCc1cnc(N2CCc3cc(C(=O)NCC4CC4)c(N(C)C)nc3CC2)nc1 | -14.2% [at 2.6 µM] |
| CN(C)C(=O)c1cc2c(nc1NCC1CC1)CCN(Cc1ccccn1)CC2 | 32.5% |
| COc1ccc(C(=O)N2CCC3(CC2)Nc2ccc(Cl)cc2-n2cccc23)cc1OC | 9.68% [at 0.68 µM] |
| O=C(Nc1ccc(-c2nc(-c3ccccc3)co2)cc1)C1CCCCC1 | 11.6% [at 10 µM] |
| CCc1ccc(-c2noc(-c3nnn(Cc4nc(-c5ccccc5OC)oc4C)c3C)n2)cc1 | 11.7% [at 1.35 µM] |
| Cc1cccc(OCC(=O)N2CCC[C@@H]2C(=O)NCCc2csc(-c3ccccc3)n2)c1 | 9.84% [at 2.6 µM] |
| O=C(Cc1cccnc1)N1CC(=O)N2[C@@H](CO)[C@H](c3ccc(C#CC4CCCCC4)cc3)[C@@H]2C1 | 14.3% [at 10 µM] |
| COCC(=O)N1CC(=O)N2[C@H](CO)[C@H](c3ccc(C#CC4CC4)cc3)[C@@H]2C1 | 43.4% |
| COCC(=O)N1CC(=O)N2[C@H](CO)[C@@H](c3ccc(C#CC4CC4)cc3)[C@@H]2C1 | 39.9% |
| Cc1ccc(-c2noc(-c3nnn(Cc4nc(-c5ccccc5)oc4C)c3C)n2)cc1C | 6.16% |
| O=C(Cc1cccs1)N1CCC2(CC1)Nc1cc(F)ccc1-n1cccc12 | 7.4% [at 2.6 µM] |
| Cc1cccc(S(=O)(=O)N2CCC(C(=O)NCCc3csc(C)n3)CC2)c1 | -8.91% |
| COc1ccccc1-c1nc(Cn2nnc(-c3nc(-c4cccc(OC)c4OC)no3)c2C)c(C)o1 | -11.2% |
| Cc1ccc(-c2noc(-c3nnn(Cc4nc(-c5ccccc5)oc4C)c3C)n2)cc1 | 8.04% |
| O=C(Nc1ccc(-c2nc(-c3ccccc3)co2)cc1)Nc1ccc(F)c(Cl)c1 | 15.9% |
| CC(C)CNC(=O)C1Cn2ccnc2C2(CCN(c3ncccn3)CC2)O1 (stereo not given) | 47.8% |
| Cc1cccc(-c2nc(Cn3nnc(-c4nc(-c5cccc(Br)c5)no4)c3C)c(C)o2)c1 | 7% [at 0.68 µM] |
| COCCNC1=NCCNC12CCN(S(=O)(=O)c1ccc(C(C)C)cc1)CC2 | -6.8% [at 1.35 µM] |
| CC(C)c1ccc(S(=O)(=O)N2CCC3(CC2)NCCN=C3NCc2ccc(F)cc2)cc1 | -13.4% [at 10 µM] |
| COc1ccccc1CCC(=O)Nc1ccc2c(c1)CCC(=O)N2C | -10.7% [at 0.16 µM] |
| O=C1CCc2cc(NC(=O)c3cncc(Br)c3)ccc2N1 | 4.53% [at 0.68 µM] |
| Cc1cccc(NC(=O)Nc2ccc(-c3nc(-c4cc(C)ccc4C)co3)cc2)c1 | 6.67% |
| CC(C)CC#Cc1ccc([C@@H]2[C@H]3CN(C(=O)Nc4cc(F)ccc4F)CC(=O)N3[C@H]2CO)cc1 | 2.95% [at 0.16 µM] |
| Cc1oc(-c2ccccc2)nc1Cn1nnc(-c2nc(-c3cccc(C(F)(F)F)c3)no2)c1C | -10.4% [at 0.35 µM] |
| CCC(C(=O)N1CCC2(CC1)Nc1cc(OC)ccc1-n1cccc12)c1ccccc1 (stereo not given) | 9.09% [at 0.35 µM] |

| SMILES | max activity |
| --- | --- |
| O=C(CCC1N=C2c3ccccc3N=C(SCc3cccc(F)c3)N2C1=O)NCCc1ccccc1 (stereo not given) | 28.7% |
| COc1ccccc1CNC(=O)CCC1N=C2c3ccccc3N=C(SCc3ccc(C)cc3)N2C1=O (stereo not given) | 16.9% [at 0.16 µM] |
| N#CCSC1=Nc2ccccc2C2=NC(CCC(=O)NCCc3ccccc3)C(=O)N12 (stereo not given) | 23.8% [at 0.16 µM] |
| O=C(CC1N=C2c3ccccc3N=C(SCc3cccc(F)c3)N2C1=O)NCc1ccc(F)cc1 (stereo not given) | 31.4% [at 2.6 µM] |
| O=C(CC1N=C2c3ccccc3N=C(SCc3ccc(F)cc3)N2C1=O)NCc1ccccc1 (stereo not given) | 12.9% [at 10 µM] |
| CCOC(=O)CSC1=Nc2ccccc2C2=NC(CCC(=O)NCCc3ccccc3)C(=O)N12 (stereo not given) | 12.5% |
| CN(C)Cc1noc2c1CN(Cc1nccn1C)CC2 | 50.1% |
| COc1cc(NC(=O)CN2CCC3(CC2)N=C(c2cccc(C)c2)C(=O)N3)cc(OC)c1 | -9.06% [at 2.6 µM] |
| Cc1ccc(-c2nc(Cn3nnc(-c4nc(-c5ccc6c(c5)OCO6)no4)c3C)c(C)o2)cc1 | 17.5% [at 0.68 µM] |
| COc1cc(OC)cc(C(=O)N2CCC3(CC2)Nc2ccc(Cl)cc2-n2cccc23)c1 | -6.3% [at 5 µM] |
| COc1ccccc1N1CCN(c2nc(-c3ccc(Cl)cc3)nc3ccccc23)CC1 | 8.55% [at 5 µM] |
| Cc1noc(C)c1C1CCCN1C(=O)Cn1nc(C(F)(F)F)cc1C (stereo not given) | -9.96% [at 0.35 µM] |
| COc1ccc(-c2nc(N3CCCCCC3)c3ccccc3n2)cc1 | 11.2% [at 0.16 µM] |
| COc1ccc(-c2nc(N3CCN(c4ccccc4)CC3)c3ccccc3n2)cc1 | 18.5% |
| COc1ccc(-c2nc(N3CCN(Cc4ccccc4)CC3)c3ccccc3n2)cc1 | 20.1% |
| COc1ccc(-c2nc(N3CCN(c4ccc(OC)cc4)CC3)c3ccccc3n2)cc1 | 51.6% |
| COc1ccc(-c2nc(N3CCCC3)c3ccccc3n2)cc1 | -15.5% [at 2.6 µM] |
| COc1ccc(-c2nc(N3CCCCC3)c3ccccc3n2)cc1 | 24.4% |
| Clc1ccc(-c2nc(N3CCC4(CC3)OCCO4)c3ccccc3n2)cc1 | -8.6% [at 10 µM] |
| COc1ccc(-c2nc(N3CCC(N4CCCCC4)CC3)c3ccccc3n2)cc1 | -13.2% [at 10 µM] |
| CCc1ccc(C(=O)N2CCC3(CC2)Nc2cc(OC)ccc2-n2cccc23)cc1 | 8.15% [at 0.68 µM] |
| CC(=O)N1CCC(N(C)Cc2cc(C(C)(C)C)n[nH]2)CC1 | 35.9% |
| COc1ccc(-c2noc(-c3nnn(Cc4nc(-c5ccccc5OC)oc4C)c3C)n2)cc1 | 15.5% [at 5 µM] |
| COc1cc(OC)cc(C(=O)N2CSC[C@@H]2C(=O)NCCc2csc(-c3ccccc3)n2)c1 | 23.7% |
| COc1ccc(-c2nc3c(s2)CN(S(=O)(=O)c2cc(OC)ccc2OC)CC3)cc1 | 28% |

| SMILES | max activity |
| --- | --- |
| CCc1ccccc1S(=O)(=O)N1CCc2nc(-c3cccc(OC)c3)sc2C1 | -7.33% [at 0.35 µM] |
| COc1cccc(-c2nc3c(s2)CN(S(=O)(=O)c2ccccc2Cl)CC3)c1 | 5.54% [at 10 µM] |
| CCc1ccccc1S(=O)(=O)N1CCc2nc(-c3ccccc3)sc2C1 | 115% [at 10 µM] |
| COc1cccc(-c2nc3c(s2)CN(S(=O)(=O)c2cc(C)cc(C)c2)CC3)c1 | -33.8% [at 0.16 µM] |
| COc1ccc(-c2nc3c(s2)CN(S(=O)(=O)c2cccc(Cl)c2C)CC3)cc1 | 10.3% [at 10 µM] |
| COc1ccc(S(=O)(=O)N2CCc3nc(-c4cccc(OC)c4)sc3C2)cc1 | -10.4% [at 0.16 µM] |
| COc1cccc(-c2nc3c(s2)CN(S(=O)(=O)c2cccc(C)c2)CC3)c1 | -6.22% [at 2.6 µM] |
| Cc1ccc(-c2nc(CSc3nc4c(c(=O)[nH]3)CN(Cc3ccc(Cl)cc3)CC4)c(C)o2)cc1 | 23.9% |
| O=C(Cn1cccc1-c1nc(-c2ccc(Cl)cc2)cs1)N1CCC2(CC1)OCCO2 | -6.36% [at 10 µM] |
| O=C1CCc2cc(S(=O)(=O)N3CCN(c4ccc(F)cc4)CC3)cc3c2N1CCC3 | 10.7% [at 2.6 µM] |
| CCOC(=O)c1cccc(NC(=O)Nc2ccc(-c3nc(-c4ccc(C)cc4)co3)cc2)c1 | 67.3% |
| COc1ccc(-c2nc3c(s2)CN(C(=O)Nc2ccc(Br)cc2)CC3)cc1 | 26.4% [at 10 µM] |
| Cc1nc(-c2ccccc2)sc1C(=O)Nc1ccc(-n2c(C)nc3ccccc3c2=O)cc1 | -25.8% |
| CC1CCN(C(=O)c2ccc(-c3csc(C4CC4)n3)cc2)CC1 | 6.7% |
| CCN1C(=O)CCc2cc(NC(=O)Cc3c(F)cccc3Cl)ccc21 | 7.81% |
| O=C(Nc1ccc(-c2nc(-c3ccccc3)co2)cc1)c1ccc(Br)o1 | 25.6% |
| Cc1ccc2c(c1C)-n1cccc1C1(CCN(C(=O)c3cccs3)CC1)N2 | -15.1% [at 5 µM] |
| COc1ccc(-c2nc(N3CCC(C)CC3)c3ccccc3n2)cc1 | 21.8% |
| COc1ccc(OCC(=O)N2CCC[C@@H]2C(=O)NCCc2csc(-c3ccccc3)n2)cc1 | 10.2% [at 0.16 µM] |
| COc1ccc(N2CCN(CCNc3nc(-c4ccc(Cl)cc4)nc4ccccc34)CC2)cc1 | 22% [at 0.68 µM] |
| COc1ccc(-c2nc(NCCCN3CCN(c4cc(C)ccc4C)CC3)c3ccccc3n2)cc1 | 21.7% |
| CCCN1CCN(CCCNc2nc(-c3ccc(Cl)cc3)nc3ccccc23)CC1 | -50.1% [at 1.35 µM] |
| COc1ccc(-c2nc(NCCCN3CCN(c4ccc(F)cc4)CC3)c3ccccc3n2)cc1 | -17.2% [at 0.35 µM] |
| COc1ccc(-c2nc(NCCCN3CCCC3)c3ccccc3n2)cc1 | 15.7% |
| COc1ccc(-c2nc(NCCN3CCN(c4ccc(OC)cc4)CC3)c3ccccc3n2)cc1 | 15.4% [at 0.16 µM] |
